Measurements from PubChem BioAssay AID743258 (The Scripps Research Institute Molecular Screening Center, 2014).
Out of some 3,300 compounds screened, about 100 (3%) were called active. The list is a sample of the results. Values without a mark were called inactive. No stated cut-off is given here; in the data, active means inhibition above about 9.5%; inactive means the rest.

target: 1-phosphatidylinositol 4,5-bisphosphate phosphodiesterase gamma-1 (Homo sapiens) (UniProt P19174); assay: human PLCG1 activity blockade – biochemical, fluorescence, counter-screen for PLC-beta3 inhibitor project (AID 743258); details: purified PLC-gamma1, fluorogenic substrate, at 12.3 µM, hits give high values
Sequence (P19174 whole entry, looked up): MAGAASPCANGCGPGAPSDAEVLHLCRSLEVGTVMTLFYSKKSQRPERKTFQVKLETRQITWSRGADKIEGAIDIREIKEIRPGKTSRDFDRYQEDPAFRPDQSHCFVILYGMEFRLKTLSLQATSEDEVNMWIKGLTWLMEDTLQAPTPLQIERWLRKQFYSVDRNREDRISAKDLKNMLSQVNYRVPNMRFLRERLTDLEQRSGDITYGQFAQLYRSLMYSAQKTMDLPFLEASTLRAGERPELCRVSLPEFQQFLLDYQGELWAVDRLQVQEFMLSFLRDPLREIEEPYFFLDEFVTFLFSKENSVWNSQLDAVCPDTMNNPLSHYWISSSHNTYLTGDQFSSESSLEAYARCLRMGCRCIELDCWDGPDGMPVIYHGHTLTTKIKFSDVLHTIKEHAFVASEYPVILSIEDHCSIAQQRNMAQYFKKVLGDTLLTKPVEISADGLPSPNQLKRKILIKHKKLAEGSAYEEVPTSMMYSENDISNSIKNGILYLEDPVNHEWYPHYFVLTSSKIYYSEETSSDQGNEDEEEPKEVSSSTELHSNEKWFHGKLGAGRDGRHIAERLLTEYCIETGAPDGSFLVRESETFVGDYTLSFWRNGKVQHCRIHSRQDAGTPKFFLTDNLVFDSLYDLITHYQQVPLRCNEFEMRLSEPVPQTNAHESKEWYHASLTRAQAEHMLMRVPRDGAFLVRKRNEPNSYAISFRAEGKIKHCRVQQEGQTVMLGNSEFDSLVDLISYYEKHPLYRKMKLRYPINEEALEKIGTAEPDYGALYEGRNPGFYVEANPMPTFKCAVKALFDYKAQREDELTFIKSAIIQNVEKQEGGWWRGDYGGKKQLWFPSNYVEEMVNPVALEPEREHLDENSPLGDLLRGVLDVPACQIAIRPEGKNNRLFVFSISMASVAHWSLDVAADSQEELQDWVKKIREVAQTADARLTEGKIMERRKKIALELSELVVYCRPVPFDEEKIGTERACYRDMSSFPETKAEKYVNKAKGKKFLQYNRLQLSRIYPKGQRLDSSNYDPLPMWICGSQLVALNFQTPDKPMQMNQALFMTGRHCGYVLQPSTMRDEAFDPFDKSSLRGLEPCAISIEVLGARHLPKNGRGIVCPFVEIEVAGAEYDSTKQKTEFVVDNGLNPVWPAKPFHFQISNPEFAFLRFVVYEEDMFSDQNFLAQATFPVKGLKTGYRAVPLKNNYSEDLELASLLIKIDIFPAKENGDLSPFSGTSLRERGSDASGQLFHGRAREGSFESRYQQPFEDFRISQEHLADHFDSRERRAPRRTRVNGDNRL

Compound | inhibition
CNC(=O)c1ccc(NC(=O)c2cccc(C(F)(F)F)c2)cc1 | -6.45%
Cc1cc(NC(=O)COn2nnc3ccccc32)no1 | -0.28%
CCOc1ccccc1NC(=O)CCN1CCN(S(=O)(=O)c2ccc(OC)cc2)CC1 | -1.14%
CCCCc1nc2ccccc2c(NC(=O)CN2CCN(C)CC2)c1CCC | -4.07%
NC1=NN(c2cccc(C(=O)O)c2)C(=O)C1 | -3.09%
O=C(CSc1ncn[nH]1)N/N=C/c1ccc(F)cc1 | 0.56%
O=C1NC2(CCCCC2)N=C1c1ccccc1 | -5.81%
Cc1ccc(C(=O)N2CCN(C(=O)N3CCOCC3)CC2)cc1 | -6.45%
C=CCOc1ccc(Cl)cc1CNCCCN1CCOCC1 | 2.7%
CCOc1ccc(NC(=O)[C@H](C)NC(=O)C2CC(=O)N(c3ccc(OC)cc3)C2)cc1 (stereo partly specified) | -8.84%
O=C(NC12CC3CC(CC(C3)C1)C2)N1CCCC(CO)C1 (stereo unspecified) | -3.42%
CCn1c(/C=C/Nc2ccccc2)[n+](CC)c2ccc(C(=O)OCC(F)(F)F)cc21 | -14.3%
O=C(C[C@H]1C(=O)N(c2ccc(F)c(F)c2)C[C@@H]1Cc1ccccc1)Nc1ccccc1 | 2.94%
CCCCn1c(SCC(=O)N2CCCC2=O)nc2cc(S(N)(=O)=O)ccc21 | -2.51%
Cc1ccccc1C(=O)Nc1ccccc1Sc1ccccc1 | -2.19%
O=C(COc1ccc(Cl)cc1)N1CCN(c2cccc(C(F)(F)F)c2)CC1 | -4.75%
O=S(=O)(c1ccc(F)cc1)N1CCN(C(=S)NC2CCCC2)CC1 | -7.54%
Cc1c(C(=O)c2cccc([N+](=O)[O-])c2)c2ccccn2c1CCC#N | -0.24%
N#C[C@]1(S(=O)(=O)c2ccccc2)C[C@@H]2ON=C(c3cccc(Br)c3)[C@@H]2C1 | -2.59%
CCOc1ccc(CCNC(=O)COC(=O)CCS(=O)(=O)c2ccc(C)cc2)cc1OCC | 1.09%
CC(C)CCSc1ncnc2c1oc1nc3c(cc12)COC(C)(C)C3 | -6.65%

Compound | inhibition
Cc1ccc(/C=N/NC(=O)CSc2nc3ccccc3o2)cc1 | -5.43%
O=[N+]([O-])c1cc(C(F)(F)F)ccc1NN=C1CCCC1 | 8.96%
CC(=O)c1c(C)[nH]c(C(=O)OCC(=O)Nc2cc(S(=O)(=O)N3CCCCC3)ccc2C)c1C | -5.44%
CCc1c(Nc2ccccc2C)nc(N)[nH]c1=O | 0.72%
Nc1nnc(SCC(=O)OCc2ccc(Cl)c(Cl)c2)s1 | -3.53%
Cc1ccc(C)c(N2CCN(S(=O)(=O)c3c(C)[nH]c(C)c3C(=O)N3CCCC3)CC2)c1 | -8.57%
COc1ccc(-c2ccc(CN3C(CC(C)C)C(=O)N(Cc4cn(CC5CCCCC5)nn4)CCS3(=O)=O)cc2)cc1 (stereo unspecified) | 0.15%
O=S(=O)(Nc1ccc(Oc2ncccn2)c(Cl)c1)c1ccc(F)cc1 | -6.2%
Clc1ccc(C2[C@H]3CN(CC4CCCCC4)[C@H](c4ccccc4)C34CC2(c2cccnc2)C4)cn1 (stereo partly specified) | -4.79%
C=CCSC(CC)(CC)C(N)=O | 2%
CN(C)S(=O)(=O)c1cccc(NC(=O)COC(=O)C2(c3ccccc3F)CCCC2)c1 | -1.97%
COc1ccc(S(=O)(=O)N2CCC(C(=O)OCC(=O)c3ccccc3)CC2)cc1[N+](=O)[O-] | 8.79%
N#Cc1c(NC(=O)C2CCCO2)sc2c1CCCCC2 (stereo unspecified) | -9.66%
CC1(C(=O)NCc2ccccc2)CSCC(=O)N1CCCN1CCOCC1 (stereo unspecified) | -9.79%
CCOc1ccccc1C1CC(c2cccc(NS(C)(=O)=O)c2)=NN1C(=O)c1ccccc1 (stereo unspecified) | -6.72%
Cc1nc(Nc2ccccc2C)c2cnn(C)c2n1 | -6.74%
Cc1ccc(C(=O)Nc2ccc(C)c(S(=O)(=O)N(C)C)c2)s1 | -0.35%
CN(CC(=O)Nc1ccccc1Cl)C(=O)COc1cccc2c1OC(C)(C)C2 | 3.1%
C[C@]12c3[nH]c4ccc(Cl)cc4c3CCN1C(=O)[C@@H](CC(=O)NCCCn1ccnc1)C[C@@H]2C(=O)N1CCOCC1 | -7.65%
COc1ccc(C(CNC(=O)c2cc(S(=O)(=O)Nc3cccc(C)c3)ccc2C)N2CCCC2)cc1 (stereo unspecified) | -5.37%
O=c1c([N+](=O)[O-])cc(C(F)(F)F)cn1Cc1cccc(Cl)c1 | 8.36%

Compound | inhibition
O=C1N[C@@H](c2ccccc2)COC(=O)[C@H](Cc2ccc(F)cc2)C/C=C\C[C@@H]1CC(=O)N(CCO)Cc1ccccc1 | -2.05%
O=C(Nc1cccc([N+](=O)[O-])c1)Nn1cnnc1 | 0.91%
Cc1ccc(-n2ncc3c2CC(C)(C)CC3NC(=O)CCc2cnn(C)c2)cc1 (stereo unspecified) | -2.59%
COc1ccc(C(N)c2csc(NC(=O)Nc3cccc(C(F)(F)F)c3)n2)cc1 (stereo unspecified) | -0.69%
CN(C(=O)c1cccc(NC(=O)Cc2cccc([N+](=O)[O-])c2)c1)C1CCCCC1 | -5.4%
CCOc1ccc(OCC)c(NC(=O)CSc2nnc(Cn3cnc4ccccc43)n2C)c1 | -2.36%
OC(CNCC1CCCO1)Cn1c2ccc(Br)cc2c2cc(Br)ccc21 (stereo unspecified) | -8.03%
Cc1ccc(C23CC4CC(CC(C(=O)NCC(=O)O)(C4)C2)C3)cc1 | 9.94% (active)
Cc1cccc([C@@H]2[C@@H]3C(=O)N(Cc4ccccc4)C(=O)[C@@H]3[C@]3(Cc4ccc(Cl)cc4)C(=O)N(c4cccc(Cl)c4)C(=O)N23)c1 | 3.36%
Cc1nc2ccc(NC(=O)c3cccc(S(=O)(=O)N4CCOCC4)c3)cc2s1 | -12.2%
COc1ccccc1C(=O)Nc1cccc(C(=O)N2CCOCC2)c1 | -6.49%
CCOC(=O)N1CCC(c2cc(=O)n(-c3ccccc3)[nH]2)CC1 | 2.8%
COc1cc(OC)nc(S(C)(=O)=O)n1 | 1.91%
O=C(CSc1ccccc1)Nc1cccc(S(=O)(=O)N2CCOCC2)c1 | 3.57%
COCc1cc(C(C)=O)ccc1OC | -2.07%
CN(C(=O)c1ccc(NC(=O)Cc2cccc(NC(=O)C3CCN(C(=O)c4ccccc4)CC3)c2)cc1)C1CC1 | -5.36%
CCN(CC)Cc1csc2ccc(Br)cc12 | -2.99%
O=C(c1ccc2c(c1)OCO2)N1CCNc2ccccc2C1 | -5.39%
Cc1cccc(C(=O)NCCCN2CCCC2=O)c1 | -4.45%
